# Screens as filed in PubChem.
# Rows were chosen to be rich in hits. Some 2.9% of all compounds tested hit in one or more screens of this group.
# GRK2 aptamer HTS = inhibitors of human GRK2 displacing RNA aptamer | P25098 | bead flow cytometry, FAM-aptamer displacement from GRK2 | inhibition of aptamer binding, % at 10 µM | 0.59% of 330,000 active | AID 488847;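 active means inhibition of aptamer binding above 40%, roughly 3 SD of noise, on plates passing a quality check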;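 further: median bead fluorescence of bound FAM aptamer so fluorescent compounds give negative values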
# MEKK2wt PB1 HTS = raises or lowers MEK5 binding to wildtype human MEKK2 PB1 domain; Q9Y2U5; bead flow cytometry, Alexa488-MEK5 binding to MEKK2 WT; actives lie on both sides; binding response (% of control), % at 10 µM; 1.1% of 290,000 active; in the data active means binding response below about 67% or above about 130%
# Beta2AR agonist = human beta-2 adrenergic receptor agonism by FAP | 0.43% of 340,000 active | AID 504454 | Am2.2-beta2AR cells, FAP receptor internalization, flow cytometry | response, % (no concentration beside the values) | P07550;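 active means response above a set limit, near 3 SD of response in nonfluorescent compounds, cut at about 42% in these data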
# MEKK2 mut-MEK5 = signal of MEK5 binding to mutant human MEKK2 PB1 domain. percent response, % at 10 µM. 0.35% of 290,000 active. bead flow cytometry, Alexa488-MEK5 binding to MEKK2 mutant; in the data active means percent response above about 24%, passing the limit was not always enough
# MEKK3 PB1 HTS = raises or lowers MEK5 binding to the human MEKK3 PB1 domain | Q99759 | bead-based flow cytometry, Alexa488-MEK5 binding to MEKK3; actives lie on both sides; 0 = blocked by unlabeled MEK5, 100 = vehicle | binding response (% of control), % at 10 µM | 1.4% of 290,000 active | AID 1529;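 active means binding response more than 3 SD above or below the average of its plate-row segment, actives on both sides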;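 further: Alexa488 bead fluorescence after subtracting the streptavidin-only scavenger bead signal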
# Target sequence (Q99759 whole entry, looked up, the tested form may be a part): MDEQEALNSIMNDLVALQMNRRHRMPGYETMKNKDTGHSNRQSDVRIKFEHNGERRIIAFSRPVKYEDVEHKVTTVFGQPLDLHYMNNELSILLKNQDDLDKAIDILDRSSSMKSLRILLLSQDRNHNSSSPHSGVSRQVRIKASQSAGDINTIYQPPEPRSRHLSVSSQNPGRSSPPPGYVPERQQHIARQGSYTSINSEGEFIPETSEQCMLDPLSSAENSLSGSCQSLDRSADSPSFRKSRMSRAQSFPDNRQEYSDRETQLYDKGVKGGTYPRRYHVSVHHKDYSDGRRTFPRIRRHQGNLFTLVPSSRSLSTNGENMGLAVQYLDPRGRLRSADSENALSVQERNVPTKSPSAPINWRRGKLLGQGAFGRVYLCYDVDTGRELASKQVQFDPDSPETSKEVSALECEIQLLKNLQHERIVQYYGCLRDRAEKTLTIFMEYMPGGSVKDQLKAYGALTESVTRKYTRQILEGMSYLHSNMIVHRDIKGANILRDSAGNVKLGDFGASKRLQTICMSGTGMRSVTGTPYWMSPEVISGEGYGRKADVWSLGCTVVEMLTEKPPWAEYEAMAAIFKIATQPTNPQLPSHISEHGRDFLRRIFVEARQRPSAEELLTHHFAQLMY
# GRK2 inh confirm = confirmation of human GRK2 inhibitors displacing RNA aptamer; shares compounds with GRK2 aptamer HTS; bead-bound GRK2, FAM-aptamer displacement, flow cytometry; 4% of 2,000 active; aptamer displacement, % at 10 µM;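 active means aptamer displacement above 40%, near three times the noise of non-fluorescent compounds, on plates passing quality checks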;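 further: negative values mostly reflect intrinsic compound fluorescence rather than true enhancement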
# Aptamer quench = counter-screen for GRK2 aptamer inhibitors: fluorescent aptamer quenchers; shares compounds with GRK2 aptamer HTS; Fluorescent RNA aptamer beads, quenching, flow cytometry; stronger effect = higher value; fluorescence change (kMESF span), kMESF (no concentration beside the values); 110 tested, under 10 active;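 active means compounds whose bead fluorescence drops by more than 37 kMESF across the dose range, marking them as dye quenchers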
# FAM quench CP1 = quenches fluorescent RNA aptamer, GRK2 hit artifact | shares compounds with GRK2 aptamer HTS | Carboxyfluorescein RNA aptamer on beads, flow cytometry quenching; stronger effect = lower value | fluorescence response (% of DMSO), % at 10 µM | 2,000 tested, under 10 active;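 active means compounds that quench the bead-bound fluorescent RNA probe, cutting fluorescence to under half of the solvent control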;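 further: counterscreen run without GRK2 so only probe quenching by compound is measured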
# GRK2 CP2 = human GRK2 inhibition confirmation, cherry pick 2; shares compounds with GRK2 aptamer HTS; bead-bound GRK2, FAM-aptamer displacement, flow cytometry; inhibition of aptamer binding, % at 10 µM; 360 tested, under 10 active;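 active means inhibition of aptamer binding above 40%, about triple the noise seen with nonglowing compounds, on plates passing quality control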;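 further: negative values mostly come from compounds that fluoresce themselves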
# FAM quench CP2 = counter-screen for GRK2 binding hits: quenchers of fluorescent RNA aptamer; shares compounds with GRK2 aptamer HTS; carboxyfluorescein RNA aptamer beads, flow cytometry quenching; stronger effect = lower value; fluorescence response vs DMSO, % at 10 µM; 360 tested, under 10 active; AID 588494;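 active means response vs DMSO under 50%, meaning signal dropped by over half, treated as fluorescence quencher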;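 further: labelled aptamer on streptavidin beads without GRK2 as a quench counter-screen; 100% = bead fluorescence of DMSO wells and lower means quenching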
# Active calls of the source: *; i = inactive; . = no result given.
SMILES,GRK2 aptamer HTS,MEKK2wt PB1 HTS,Beta2AR agonist,MEKK2 mut-MEK5,MEKK3 PB1 HTS,GRK2 inh confirm,FAM quench CP1,others
CCCN1CCN(C(=O)C2CCN(S(=O)(=O)c3c(C)noc3/C=C/c3ccc(C)cc3)CC2)CC1,77.0*,130.0,24.7,10.0,104.0,-3.8,105.5,
O=C(CN(Cc1ccccc1)S(=O)(=O)c1ccc(S(=O)(=O)N2CCOCC2)cc1)Nc1ccccc1,52.0*,110.0,4.9,25.0,109.0,0.3,101.0,
COc1ccc(CN2CC[C@H]3C=CC[C@@H](C(=O)Nc4ccc(Cl)c(C(F)(F)F)c4)[C@H]3C2=O)cc1OC,.,91.0,10.2,-5.0,100.0,.,.,
COc1cc(CCC(=O)NCc2ccc(F)cc2)cc(OC)c1OC,35.0,107.0,-4.2,4.0,104.0,-6.0,95.5,
O=S(=O)(c1c(F)cccc1F)N1CCCC2CCCCC21 (configuration not stated),4.0,.,4.5,.,.,.,.,
COc1ccc(Cl)cc1Nc1nnc(-c2ccncc2)s1,55.0*,107.0,-0.3,9.0,107.0,-11.0,102.9,
Cc1c(C)c2ccc(OC(C)C(=O)NCCCN3CCOCC3)c(C)c2oc1=O (configuration not stated),0.0,102.0,1.5,0.0,102.0,-0.4,100.6,
C=C(C)C(=O)Nc1cccc(C2=NOC3(C2)C[C@@H](C(N)=O)N(C(=O)C(=C)C)C3)c1 (some centres not stated),75.0*,96.0,-4.6,-24.0,90.0,43.2*,101.2,Aptamer quench=-0.7
O=C(c1ccccn1)C1CCCN(Cc2cn[nH]c2-c2cc3ccccc3o2)C1 (configuration not stated),90.0*,113.0,4.4,9.0,102.0,2.0,99.9,
CCOc1ccccc1NC(=O)CCS(=O)(=O)c1cccc2nonc12,2.0,104.0,-7.0,2.0,107.0,.,.,GRK2 CP2=i;FAM quench CP2=107.0
Cc1cc(C(=O)COC(=O)c2ccc(NC(=O)CC#N)cc2)c(C)n1CCc1ccc(F)cc1,57.0*,.,3.0,.,.,1.6,98.3,
NC(=O)C1CCN(C(=O)C2CC(=O)N(Cc3ccccc3)C2)CC1 (configuration not stated),7.0,.,-1.7,.,.,.,.,
CCCC(=O)Nc1ccc2c(c1)nc(CCNC(=O)c1ccccc1)n2C,0.0,109.0,-15.4,1.0,104.0,0.8,97.3,
CCc1nn2c(N3CCOCC3)cc(C)nc2c1-c1ccccc1,4.0,96.0,-0.6,-1.0,94.0,9.3,98.7,
CC1CCCN(S(=O)(=O)c2ccc(NC(=O)C3CC(=O)N(c4ccccc4)C3)cc2)C1 (configuration not stated),100.0*,90.0,-0.7,-7.0,98.0,2.6,102.3,
Cc1c(NS(=O)(=O)c2cccs2)cccc1-c1nc2cccnc2s1,1.0,103.0,-0.2,3.0,100.0,.,.,
O=[N+]([O-])c1cc([N+](=O)[O-])c(Oc2ccc(Cl)c3cccnc23)cc1NN1CCCCC1,2.0,94.0,-1.4,-9.0,97.0,.,.,
CC(C)CN(C(=O)c1cccc(Cl)c1)c1c(N)n(Cc2ccccc2)c(=O)[nH]c1=O,0.0,.,-3.2,.,.,.,.,
NS(=O)(=O)c1ccc(NC(=S)NNC(=O)c2ccc(Br)o2)cc1,3.0,101.0,1.3,6.0,102.0,.,.,
CCCCC(=O)NCCc1ccc(S(N)(=O)=O)cc1,6.0,99.0,-1.2,-3.0,102.0,.,.,
O=c1cc(CN2CCN(Cc3ccc(F)cc3)C(CCO)C2)[nH]c2ccccc12 (configuration not stated),41.0*,106.0,-1.3,3.0,107.0,.,.,GRK2 CP2=1.4;FAM quench CP2=99.0
COc1ccccc1C1c2[nH]c3ccccc3c2C[C@H]2C(=O)N(C3CCN(Cc4ccccc4)CC3)CC(=O)N12 (some centres not stated),0.0,120.0,23.8,11.0,107.0,-28.6,97.4,
Cc1ccc(NC(=O)CCn2c(=O)[nH]c3ccsc3c2=O)cc1F,71.0*,107.0,-17.5,-1.0,104.0,-0.1,99.5,
Cc1cnc(C(=O)Nc2cccc3ncccc23)cn1,0.0,102.0,-4.3,0.0,102.0,.,.,
COc1ccccc1-n1cnnc1SCC(=O)N1CCN(C(=O)c2ccco2)CC1,45.0*,95.0,-5.1,-3.0,94.0,0.6,99.3,
SMILES,GRK2 aptamer HTS,MEKK2wt PB1 HTS,Beta2AR agonist,MEKK2 mut-MEK5,MEKK3 PB1 HTS,GRK2 inh confirm,FAM quench CP1,others
NC(CO)C(O)c1ccc([N+](=O)[O-])cc1 (configuration not stated),98.0*,98.0,3.2,2.0,111.0,0.6,98.7,
CC(C(=O)N(C)Cc1cccc(F)c1)N1CCN(S(=O)(=O)c2ccc3c(c2)OCCCO3)CC1 (configuration not stated),.,.,-1.3,.,.,.,.,
COc1cccc(CC2(CO)CCCN(Cc3cn[nH]c3-c3ccc(F)cc3)C2)c1 (configuration not stated),0.0,101.0,-4.7,-2.0,96.0,-3.0,103.6,
N#Cc1c(N)c(C#N)c(-c2ccc3c(c2)OCO3)c2c1CCCC2,0.0,101.0,-3.5,2.0,107.0,.,.,
Cc1cc(C)n(C(=O)CN(C)S(=O)(=O)c2ccc([N+](=O)[O-])cc2)n1,0.0,102.0,-6.0,7.0,104.0,.,.,
O=C(CCCCCN1C(=O)[C@@H]2Cc3ccccc3CN2C1=O)Nc1ccccc1F,3.0,95.0,-16.6,0.0,95.0,-0.9,96.3,
COCCCNC(=O)NC(=O)c1ccccc1,76.0*,99.0,8.3,0.0,98.0,.,.,GRK2 CP2=19.1;FAM quench CP2=101.0
O=c1sc2ccccc2c(N2CCCCC2)c1[N+](=O)[O-],0.0,102.0,-0.5,8.0,102.0,.,.,
Cc1ccc(N2CC(C(=O)Nc3ccc(S(=O)(=O)N4CCOCC4)cc3)CC2=O)cc1Cl (configuration not stated),1.0,.,-0.9,.,.,.,.,
Cn1c(N)c(C#N)c2c(c1=S)CSC(C)(C)C2,3.0,102.0,-1.9,1.0,102.0,.,.,
COc1ccc(-c2csc(Nc3cc(C)ccn3)n2)cc1OC,0.0,118.0,16.7,6.0,111.0,.,.,
CCSc1ccc([C@@H]2[C@H]3C(=O)N(CC)C(=O)[C@H]3[C@]3(C(=O)OC)CCCCN23)cc1OC,0.0,.,-2.5,.,.,.,.,
COc1ccc(CN(C)C(=O)Cn2ccsc2=N)cc1OC,0.0,98.0,-1.9,1.0,99.0,3.6,96.5,
CC(C)(C)CC(=O)NC(=S)NCCc1ccccc1,80.0*,100.0,-4.4,5.0,101.0,-1.1,96.3,
Cc1ccc(/C=N/NC(=O)c2nnn(-c3nonc3N)c2-c2ccc3c(c2)OCO3)s1,1.0,97.0,4.6,-10.0,100.0,.,.,
